The values that follow come from the supplement of paper PMC7411640.

Molecules are shown by their SMILES. Structures can show the parent of a compound that is named as a salt.

The assay deals with MDA-MB-468. As to the kind of experiment: phospho-S6 immunofluorescence (DAPI-normalised), per-plate z-score; higher = higher phospho-S6 signal (less pathway suppression). Particulars: 24 h. As to the method: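 GPCR-targeted compound library (MedChemExpress HY-L006) tested on MDA-MB-468 PTEN-null TNBC cells in 384-well plates at 0.1, 1 or 10 uM, combined with vehicle, GDC0941 450 nM or lapatinib 1 uM, for 24 h. Phospho-S6 (S240/244) immunofluorescence normalised to DAPI and expressed as a per-plate z-score; values are the mean of biological triplicates.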

With `Cc1nccn1CCC(C(N)=O)(c1ccccc1)c1ccccc1` [Imidafenacin] (compound 10 µM), the “phospho-S6 immunofluorescence (z-score)” value is -0.05 (co-treatment: GDC0941 450 nM), 0.38 (co-treatment: lapatinib 1 uM) and 0.28 (co-treatment: vehicle).
The corresponding values for `O=C(/C=C/c1ccc(Cl)cc1)N1CCC2(CC1)CN(Cc1ccc(Cl)c(Cl)c1)C(=O)O2` (compound 10 µM) are -2.76, -2.4 and -1.92.
As for `CNC(=O)c1cnn(-c2nc(N)c3ncn([C@@H]4O[C@H](CO)[C@@H](O)[C@H]4O)c3n2)c1` [Regadenoson] (compound 10 µM), the “phospho-S6 immunofluorescence (z-score)” value is 1.19 (co-treatment: GDC0941 450 nM), 1.71 (co-treatment: lapatinib 1 uM) and 0.29 (co-treatment: vehicle).
The corresponding values for `O=C(Nc1ccc([N+](=O)[O-])cc1O)Nc1ccccc1Br` (compound 10 µM) are -1.44, 0.89 and -0.39.
Turning to `O=C(O[C@H]1CN2CCC1CC2)N1CCc2ccccc2[C@@H]1c1ccccc1` [Solifenacin (Succinate)] (compound 10 µM), the “phospho-S6 immunofluorescence (z-score)” value by setting is: (co-treatment: GDC0941 450 nM) 1.65; (co-treatment: lapatinib 1 uM) 1.13; (co-treatment: vehicle) -0.65.
As to `OCCOCCN1CCN(C(c2ccccc2)c2ccccc2)CC1` [Decloxizine (dihydrochloride)] (compound 10 µM), the “phospho-S6 immunofluorescence (z-score)” value is 0.55 (co-treatment: GDC0941 450 nM), -0.6 (co-treatment: lapatinib 1 uM) and -0.19 (co-treatment: vehicle).
In the case of `CCN1CCC[C@H]1CNC(=O)c1cc(S(N)(=O)=O)ccc1OC` [Levosulpiride] (compound 10 µM), the “phospho-S6 immunofluorescence (z-score)” value was 0.22 (co-treatment: GDC0941 450 nM), 0.89 (co-treatment: lapatinib 1 uM) and -0.63 (co-treatment: vehicle).
The corresponding values for `Cc1nccn1CC1CCc2c(c3ccccc3n2C)C1=O` (stereo not drawn) [Ondansetron (hydrochloride dihydrate)] (compound 10 µM) are 0.11, -0.58 and 0.16.
The corresponding values for `COc1ccc(NS(=O)(=O)c2sc3ccc(Cl)cc3c2C)cc1N1CCNCC1` (compound 10 µM) are 0.28, -1 and 0.35.
In the same order, the values of `CN(C)CCC=C1c2ccccc2C=Cc2ccccc21` [Cyclobenzaprine (hydrochloride)] (compound 10 µM) are 0.8, -0.8 and -0.18.
With `c1ccc2c(c1)N=C(N1CCNCC1)c1ccccc1N2` [DREADD agonist 21] (compound 10 µM), the “phospho-S6 immunofluorescence (z-score)” value (co-treatment: GDC0941 450 nM) is -0.11, the “phospho-S6 immunofluorescence (z-score)” value (co-treatment: lapatinib 1 uM) was -1.74 and the “phospho-S6 immunofluorescence (z-score)” value (co-treatment: vehicle) is -0.53.
As for `CC(C)COc1ccc(CNC(=O)N(Cc2ccc(F)cc2)C2CCN(C)CC2)cc1` [Pimavanserin tartrate] (compound 10 µM), the “phospho-S6 immunofluorescence (z-score)” value reads like this: (co-treatment: GDC0941 450 nM) -3.99; (co-treatment: lapatinib 1 uM) -6.18; (co-treatment: vehicle) -5.03.
For the molecule `CCOC(=O)N1CCC(NCCNC(=O)c2ccccc2C)CC1` (compound 10 µM), the “phospho-S6 immunofluorescence (z-score)” value (co-treatment: GDC0941 450 nM) is 0.96, the “phospho-S6 immunofluorescence (z-score)” value (co-treatment: lapatinib 1 uM) was -0.15 and the “phospho-S6 immunofluorescence (z-score)” value (co-treatment: vehicle) amounted to 1.13.
For `COc1cc(NC(=O)CCN2CCC(OC(=O)Nc3ccccc3-c3ccccc3)CC2)c(Cl)cc1CNC[C@H](O)c1ccc(O)c2[nH]c(=O)ccc12` [Batefenterol] (compound 10 µM), the “phospho-S6 immunofluorescence (z-score)” value is, setting by setting: (co-treatment: GDC0941 450 nM) -3.26; (co-treatment: lapatinib 1 uM) -4.13; (co-treatment: vehicle) 0.38.
In the same order, the values of `CN(C)CCCN1c2ccccc2Sc2ccc(C(F)(F)F)cc21` [Triflupromazine (hydrochloride)] (compound 10 µM) are -0.42, -2.74 and 2.53.
The corresponding values for `CC(C)NCC(O)COc1ccc(CCOCC2CC2)cc1` (stereo not drawn) [Betaxolol (hydrochloride)] (compound 10 µM) are 0.79, 0.07 and 0.74.
As to `CCN1CCCC1CNC(=O)c1cc(S(N)(=O)=O)ccc1OC` (stereo not drawn) [Sulpiride] (compound 10 µM), the “phospho-S6 immunofluorescence (z-score)” value reads like this: (co-treatment: GDC0941 450 nM) -0.13; (co-treatment: lapatinib 1 uM) 0.19; (co-treatment: vehicle) 0.05.
Take `C[C@H](NC(=O)CNC(=O)c1cccc(Cl)c1)c1ccccc1` (compound 10 µM): the “phospho-S6 immunofluorescence (z-score)” value (co-treatment: GDC0941 450 nM) was 0.04, the “phospho-S6 immunofluorescence (z-score)” value (co-treatment: lapatinib 1 uM) stood at 0.45 and the “phospho-S6 immunofluorescence (z-score)” value (co-treatment: vehicle) is 0.46.
In the same order, the values of `O=C(Nc1ccccc1)C12CC1C(=NO)c1ccccc1O2` (stereo not drawn) (compound 10 µM) are -0.19, -0.81 and 0.75.
`CC(C)Oc1ccc(-c2nc(-c3cccc4c3CC[C@@H]4NCCO)no2)cc1C#N` [Ozanimod] (compound 10 µM): the “phospho-S6 immunofluorescence (z-score)” value (co-treatment: GDC0941 450 nM) was found to be 0.72, the “phospho-S6 immunofluorescence (z-score)” value (co-treatment: lapatinib 1 uM) is -0.62 and the “phospho-S6 immunofluorescence (z-score)” value (co-treatment: vehicle) is -0.3.
`CN1CCN(CC(=O)N2c3ccccc3C(=O)Nc3cccnc32)CC1` [Pirenzepine (dihydrochloride)] (compound 10 µM): the “phospho-S6 immunofluorescence (z-score)” value (co-treatment: GDC0941 450 nM) amounted to 1.51, the “phospho-S6 immunofluorescence (z-score)” value (co-treatment: lapatinib 1 uM) was found to be 1.09 and the “phospho-S6 immunofluorescence (z-score)” value (co-treatment: vehicle) stood at 0.23.
Regarding `COc1ccc2c(c1OC)C(=O)O[C@@H]2[C@H]1c2c(cc3c(c2OC)OCO3)CCN1C` [Noscapine] (compound 10 µM), the “phospho-S6 immunofluorescence (z-score)” value by setting is: (co-treatment: GDC0941 450 nM) 0.49; (co-treatment: lapatinib 1 uM) 0.12; (co-treatment: vehicle) 0.47.
In the same order, the values of `Cc1ccc(Sc2ccccc2N2CCNCC2)c(C)c1` [Vortioxetine (hydrobromide)] (compound 10 µM) are -5.79, -11.4 and -9.37.
In the same order, the values of `CCCCc1nc(Cl)c(CO)n1Cc1ccc(-c2ccccc2-c2nnn[nH]2)cc1` [Losartan (potassium)] (compound 10 µM) are 0.74, 0.83 and 0.81.
As for `CN(C)C(=O)CCSC(SCCC(=O)O)c1cccc(/C=C/c2ccc3ccc(Cl)cc3n2)c1` (stereo not drawn) [MK-571 (sodium salt)] (compound 10 µM), the “phospho-S6 immunofluorescence (z-score)” value runs as follows: (co-treatment: GDC0941 450 nM) -0.65; (co-treatment: lapatinib 1 uM) 0.9; (co-treatment: vehicle) 1.28.
In the case of `OCCOCCN1CCN(C2=Nc3ccccc3Sc3ccccc32)CC1` [Quetiapine] (compound 10 µM), the “phospho-S6 immunofluorescence (z-score)” value (co-treatment: GDC0941 450 nM) came out at 0.95, the “phospho-S6 immunofluorescence (z-score)” value (co-treatment: lapatinib 1 uM) is -0.32 and the “phospho-S6 immunofluorescence (z-score)” value (co-treatment: vehicle) was 0.64.
The corresponding values for `CC(N)(C(=O)O)c1ccc(C(=O)O)cc1` (racemic) (compound 10 µM) are 0.62, 0 and 0.84.
Turning to `Nc1nc(N)nc(-c2cc(Cl)ccc2Cl)n1` [Irsogladine] (compound 10 µM), the “phospho-S6 immunofluorescence (z-score)” value is -0.7 (co-treatment: GDC0941 450 nM), 0.22 (co-treatment: lapatinib 1 uM) and -1.11 (co-treatment: vehicle).
`c1cnc(NCc2ccc(CNc3ncccn3)cc2)nc1` (compound 10 µM): the “phospho-S6 immunofluorescence (z-score)” value by setting is: (co-treatment: GDC0941 450 nM) -0.12; (co-treatment: lapatinib 1 uM) -0.26; (co-treatment: vehicle) -0.11.
`CCCCC[C@H](O)/C=C/[C@@H]1[C@@H](C/C=C\CCCC(=O)O)[C@@H](O)C[C@H]1O` [Dinoprost (tromethamine salt)] (compound 10 µM): the “phospho-S6 immunofluorescence (z-score)” value was -0.07 (co-treatment: GDC0941 450 nM), -0.14 (co-treatment: lapatinib 1 uM) and 0.98 (co-treatment: vehicle).
On to `Nc1nc(-c2nn(Cc3ccccc3F)c3ncccc23)ncc1C1CC1` (compound 10 µM), for which the “phospho-S6 immunofluorescence (z-score)” value (co-treatment: GDC0941 450 nM) worked out at 1.07, the “phospho-S6 immunofluorescence (z-score)” value (co-treatment: lapatinib 1 uM) was 2.78 and the “phospho-S6 immunofluorescence (z-score)” value (co-treatment: vehicle) is -0.52.
As to `O=C(O[C@H]1CN2CCC1CC2)N1CCc2ccccc2[C@@H]1c1ccccc1` [Solifenacin (hydrochloride)] (compound 10 µM), the “phospho-S6 immunofluorescence (z-score)” value (co-treatment: GDC0941 450 nM) was determined as 0.75, the “phospho-S6 immunofluorescence (z-score)” value (co-treatment: lapatinib 1 uM) was found to be 1.12 and the “phospho-S6 immunofluorescence (z-score)” value (co-treatment: vehicle) was -1.36.
For `CN1CC2c3ccccc3Oc3ccc(Cl)cc3C2C1` (stereo not drawn) [Asenapine (hydrochloride)] (compound 10 µM), the “phospho-S6 immunofluorescence (z-score)” value runs as follows: (co-treatment: GDC0941 450 nM) -0.8; (co-treatment: lapatinib 1 uM) -2.17; (co-treatment: vehicle) 0.
Turning to `Cc1ccccc1C(=O)Nc1ccc(C(=O)N2CCCC(O)c3cc(Cl)ccc32)c(C)c1` (stereo not drawn) [Tolvaptan] (compound 10 µM), the “phospho-S6 immunofluorescence (z-score)” value is, setting by setting: (co-treatment: GDC0941 450 nM) 0.01; (co-treatment: lapatinib 1 uM) -1.6; (co-treatment: vehicle) -0.25.
In the same order, the values of `COc1cc2nc(N3CCN(C(=O)C4CCCO4)CC3)nc(N)c2cc1OC` (stereo not drawn) [Terazosin (hydrochloride dihydrate)] (compound 10 µM) are 0.82, 0.9 and 0.87.
In the same order, the values of `CN(C)CCOC(C)(c1ccccc1)c1ccc(Cl)cc1` (stereo not drawn) [Chlorphenoxamine] (compound 10 µM) are -4.26, -7.36 and -4.5.
In the same order, the values of `COc1ccc(N2CCOCC2)c2sc(NC(=O)N3CCC(C)(O)CC3)nc12` [Tozadenant] (compound 10 µM) are 0.02, 0.77 and 0.82.
Turning to `CC(=O)OC(C)C[N+](C)(C)C` (stereo not drawn) [Methacholine (chloride)] (compound 10 µM), the “phospho-S6 immunofluorescence (z-score)” value was found to be 0.63 (co-treatment: GDC0941 450 nM), 0.47 (co-treatment: lapatinib 1 uM) and 1 (co-treatment: vehicle).
In the case of `C[C@@H]1C[C@H]2[C@@H]3CCC4=CC(=O)C=C[C@]4(C)[C@@]3(F)[C@@H](O)C[C@]2(C)[C@@]1(O)C(=O)CO` [Dexamethasone] (compound 10 µM), the “phospho-S6 immunofluorescence (z-score)” value turned out to be 0.1 (co-treatment: GDC0941 450 nM), 0.34 (co-treatment: lapatinib 1 uM) and 1.02 (co-treatment: vehicle).
For `COc1ccc(CNC(=O)c2sc3nc(C)cc(C)c3c2N)cc1` (compound 10 µM), the “phospho-S6 immunofluorescence (z-score)” value reads like this: (co-treatment: GDC0941 450 nM) -1.98; (co-treatment: lapatinib 1 uM) 1.66; (co-treatment: vehicle) 0.34.
Turning to `Cn1c(=O)c2nc[nH]c2n(C)c1=O` [Theophylline] (compound 10 µM), the “phospho-S6 immunofluorescence (z-score)” value is, setting by setting: (co-treatment: GDC0941 450 nM) 0.11; (co-treatment: lapatinib 1 uM) 0.16; (co-treatment: vehicle) 0.71.
In the same order, the values of `COCCOc1ccc(N2CCN(CCn3ncc4c3nc(N)n3nc(-c5ccco5)nc43)CC2)cc1` [Preladenant] (compound 10 µM) are -0.66, 0.79 and 0.97.
In the same order, the values of `Cc1noc(-c2ccc(-c3ccc(CC(=O)O)cc3)cc2)c1NC(=O)O[C@H](C)c1ccccc1` (compound 10 µM) are 0.62, 1.57 and 0.63.
Consider `O=C(N[C@H]1CCN(C(=O)c2cc(C(F)(F)F)cc(C(F)(F)F)c2)[C@H](Cc2ccc(Cl)cc2)C1)c1ccnc2ccccc12` (compound 10 µM), for which the “phospho-S6 immunofluorescence (z-score)” value runs as follows: (co-treatment: GDC0941 450 nM) -1.97; (co-treatment: lapatinib 1 uM) -1.9; (co-treatment: vehicle) -1.44.
Take `CN(C)CCOC(c1ccccc1)c1ccccc1` [Diphenhydramine (hydrochloride)] (compound 10 µM): the “phospho-S6 immunofluorescence (z-score)” value is, setting by setting: (co-treatment: GDC0941 450 nM) -0.32; (co-treatment: lapatinib 1 uM) -0.09; (co-treatment: vehicle) 0.32.
With `O=c1n(CCCN2CCN(c3cccc(Cl)c3)CC2)nc2ccccn12` [Trazodone (hydrochloride)] (compound 10 µM), the “phospho-S6 immunofluorescence (z-score)” value runs as follows: (co-treatment: GDC0941 450 nM) 0.41; (co-treatment: lapatinib 1 uM) 0.08; (co-treatment: vehicle) -0.51.
